Results filed as inconclusive are left out. Where a call stands in place of a potency, no number is given. Values without a mark were called inactive. The source made the active and inactive calls. The call rests on the fitted dose curve; in most records, active means well fitted cell-killing curve with a large enough effect in the repeat runs; inconclusive means weak or mixed curves, or effect the other way; inactive means flat fitted curve, though single readings scatter.
Test: qHTS assay to identify small molecule agonists of the estrogen receptor beta (ER-beta) signaling pathway - cell viability counter screen (AID 1259380); further: nearly all actives have a fitted effect of over 30% in size
Details: ER-beta-bla HEK293T viability, CellTiter-Glo luminescence, 16 h; series mostly up to 92.4 µM
Text: National Center for Advancing Translational Sciences [NCATS]
NIH Chemical Genomics Center [NCGC]
U.S. Environmental Protection Agency [EPA]
National Institutes of Environmental Health Sciences [NIEHS]
National Toxicology Program [NTP]
U.S. Food and Drug Administration [FDA]
Estrogen receptor (ER), a nuclear hormone receptor, plays an important role in development, metabolic homeostasis and reproduction. Two subtypes of ER, ER-alpha and ER-beta, have similar expression patterns with some uniqueness in both types. Endocrine disrupting chemicals (EDCs) and their interactions with steroid hormone receptors like ER causes disruption of normal endocrine function. To identify the compounds that activate ER signaling, an ER beta-UAS-bla GripTite cell line (Life Technologies, Madison, WI, USA) containing a beta-lactamase reporter gene under the control of an UAS response element was used to screen Tox21 10K compound library. The cytotoxicity of the Tox21 compound library against the ER-beta-bla cell line was tested in parallel by measuring the cell viability using CellTiter-Glo assay in the same wells.
Tox21 Assay Protocol Summary:
ER-beta-UAS-bla HEK293T cells were dispensed at 2,000 cells/5 uL of assay medium containing 2% charcoal stripped FBS per well into black wall/clear-bottom 1536-well plates using a Multidrop Combi (ThermoFisher Scientific, Waltham, MA) dispenser. After the assay plates were incubated at a 37C and 5% CO2 for 6 hr, 23 nL of compounds dissolved in DMSO, positive controls or DMSO only was transferred to the assay plate by a Pintool station (Kalypsys, San Diego, CA). The plates were incubated at 37C and 5% CO2 for 16 hr. Then 1 uL of LiveBLAzerTM B/G FRET substrate was added using a BioRAPTR FRD (Flying Reagent Dispenser, Aurora Discovery, San Diego, CA) and then the plates were incubated at room temperature for 2 hours, and fluorescence intensity was measured by an Envision plate reader (PerkinElmer, Shelton, CT). For cell viability readout that measures cytotoxicity, 4 uL/well of CellTiter-Glo reagent was added into the assay plates using a FRD. After 30 min incubation at room temperature, the luminescence intensity in the plates was measured using a ViewLux (PerkinElmer) plate reader.
Potency means the concentration at half of the fitted maximal effect.

With `Cc1c[nH]c2ccccc12` as the molecule, how does the Potency read?
Its Potency is “inactive”.

Which Potency does the source give for `CC(C)COC(=O)COc1cc(Cl)c(Cl)cc1Cl` here?
The Potency was “inactive”.

With `CC1=CC[C@@H]2C[C@H]1C2(C)C` as the molecule, how does the activity change, negative = cytotoxicity read?
Its activity change, negative = cytotoxicity is 5.66% [at 19 µM].

With `CCCOC(=O)c1c(Cl)c(Cl)c(Cl)c(Cl)c1C(=O)OCCC` as the molecule, how does the Potency read?
The Potency was “inactive”.

For `Cc1ccc2c(c1[N+](=O)[O-])C(=O)c1ccccc1C2=O`, which Potency is on record?
Its Potency is “inactive”.

Which Potency does the source give for `COc1ccc(-c2cc(C(F)F)nn2-c2ccc(S(N)(=O)=O)cc2)cc1F` here?
Its Potency is “inactive”.

With `CC(C)C(=O)OCCOc1ccccc1` as the molecule, how does the Potency read?
Its Potency is “inactive”.

With `Cc1ccccc1S(N)(=O)=O` as the molecule, how does the Potency read?
The Potency was “inactive”.

Which Potency does the source give for `CC[C@H]1OC(=O)[C@H](C)[C@@H](O[C@H]2C[C@@](C)(OC)[C@@H](O)[C@H](C)O2)[C@H](C)[C@@H](O[C@@H]2O[C@H](C)C[C@H](N(C)C)[C@H]2O)[C@](C)(O)C[C@@H](C)/C(=N\OCOCCOC)[C@H](C)[C@@H](O)[C@]1(C)O` here?
The Potency was “inactive”.

Which Potency does the source give for `CC[C@H]1OC(=O)[C@H](C)[C@@H](O[C@H]2C[C@@](C)(OC)[C@@H](O)[C@H](C)O2)[C@H](C)[C@@H](O[C@@H]2O[C@H](C)C[C@H](N(C)C)[C@H]2O)[C@](C)(O)C[C@@H](C)C(=O)[C@H](C)[C@@H](O)[C@]1(C)O` here?
The Potency was “inactive”.

Which Potency does the source give for `CC(=O)OC(C)C[N+](C)(C)C` (stereo not given) here?
The Potency was “inactive”.

For `O=CNNC=O`, which Potency is on record?
Its Potency is “inactive”.

For `O=[N+]([O-])c1ccc2ncccc2c1`, which Potency is on record?
The Potency was “inactive”.

Which Potency does the source give for `CC(=O)C(C)=O` here?
The Potency was “inactive”.

Which Potency does the source give for `C=C(C)C(=O)OCCC(F)(F)C(F)(F)C(F)(F)C(F)(F)C(F)(F)C(F)(F)F` here?
The Potency was “inactive”.

For `CC1C(C)(C)C2=C(C(=O)CCC2)C1(C)C` (stereo not given), which Potency is on record?
The Potency was “inactive”.

For `CCc1ccc(C)cc1`, which Potency is on record?
Its Potency is “inactive”.

For `CC(=O)OCCC1CCCCC1`, which Potency is on record?
The Potency was “inactive”.

For `CCCCCC`, which Potency is on record?
The Potency was “inactive”.

Which Potency does the source give for `N[C@@H](Cc1cc(I)c(O)c(I)c1)C(=O)O` here?
Its Potency is “inactive”.

With `CC(C)(C(=O)c1cccnc1)c1cccnc1` as the molecule, how does the Potency read?
The Potency was “inactive”.

Which Potency does the source give for `O=S(=O)(Cl)c1c(Cl)cccc1Cl` here?
The Potency was “inactive”.

With `COC(C)(C)OC` as the molecule, how does the Potency read?
The Potency was “inactive”.

For `COC(=O)C1=C(C)NC(C)=C(C(=O)OC(C)(C)CN(C)CCC(c2ccccc2)c2ccccc2)C1c1cccc([N+](=O)[O-])c1` (stereo not given), which Potency is on record?
Its Potency is “inactive”.

With `CCC(Cl)CC(Cl)C(Cl)C(Cl)C(Cl)C(C)Cl` (stereo not given) as the molecule, how does the activity change, negative = cytotoxicity read?
Its activity change, negative = cytotoxicity is -10.7% [at 19 µM].

Which Potency does the source give for `Cc1ccc2c(c1)CCCN2` here?
Its Potency is “inactive”.

Which Potency does the source give for `CC(C)(O)c1coc(S(=O)(=O)NC(=O)Nc2c3c(cc4c2CCC4)CCC3)c1` here?
Its Potency is “inactive”.

Which Potency does the source give for `COC(OC)OC` here?
Its Potency is “inactive”.

Which Potency does the source give for `Oc1cccc2[nH]ccc12` here?
The Potency was “inactive”.

With `CC(CN(CCN(CC(C)OCCO)CC(C)OCCO)CC(C)OCCO)OCCO` (stereo not given) as the molecule, how does the Potency read?
The Potency was “inactive”.

Which Potency does the source give for `Cc1ccc(Nc2c(F)cccc2Cl)c(CC(=O)O)c1` here?
Its Potency is 26.6 µM (active).

For `O=C(Oc1ccccc1)c1ccc2ccccc2c1O`, which Potency is on record?
The Potency was “inactive”.

With `O=C(O)c1cccc(Oc2ccccc2)c1` as the molecule, how does the Potency read?
The Potency was “inactive”.

With `C=CC(=O)O` as the molecule, how does the Potency read?
Its Potency is “inactive”.

Which Potency does the source give for `Nc1nc(-c2ccc([N+](=O)[O-])cc2)cs1` here?
Its Potency is “inactive”.

For `CC(C)(C)NCC(O)COc1cccc2c1C[C@H](O)[C@H](O)C2` (stereo not given in full), which Potency is on record?
Its Potency is “inactive”.

For `[Cl][Nd]([Cl])[Cl]`, which Potency is on record?
Its Potency is “inactive”.

For `CC(C)(C)C(O)/C=C/c1ccc2c(c1)OCO2` (stereo not given), which Potency is on record?
The Potency was “inactive”.

With `Cc1ccc(N(CC2=NCCN2)c2cccc(O)c2)cc1` as the molecule, how does the Potency read?
The Potency was “inactive”.

With `O=C(O)CNC(=O)c1ccccc1I` as the molecule, how does the Potency read?
The Potency was “inactive”.

Reference: PubChem BioAssay (Tox21)
